Results on seven compounds are retold here after PubChem BioAssay.

The subject of experiment [1] is TRPC4 beta (transient receptor potential cation channel C4), mouse. The experiment can be described thus: TRPC4 cation channel opening, retest – cell-based, Fluo4 calcium, HEK293 TRPC4beta/mu-opioid, duplicates, 10 µM, confirmation (AID 2426;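 active = fluorescence ratio normalized to control raised more than 50% in primary screen plus both repeat runs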;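 note: percent rise of integrated ratio over buffer wells lacking compound which define 0%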). To be noted: Fluo4 calcium fluorescence, at 10 µM; active compounds read high.
The test system of experiment [2] is transient receptor potential cation channel C4 beta (TRPC4), mouse. The experiment can be described thus: TRPC4 cation channel opening, second retest – cell-based, second round, Fluo4, HEK293 TRPC4beta/mu-opioid, 1 µM, confirmation (AID 2461;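 active = primary screen active and over 50% activation in each of two duplicate runs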;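 for activation: 0% = wells without test compound as baseline of integrated fluorescence ratio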). To be noted: Fluo4 calcium fluorescence, at 1 µM; active compounds read high.
Experiment [3] has as its system TRPC4 (transient receptor potential cation channel C4 beta), mouse. The experiment can be described thus: potentiation of DAMGO EC20 TRPC4 response – cell-based, second round, Fluo-4, HEK293 TRPC4beta/mu-opioid, 1 µM, confirmation (AID 2554;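 active = primary screen hit whose fluorescence ratio, in both repeats, exceeds the weak agonist control mean by 3 SD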). To be noted: DAMGO EC20, Fluo-4 calcium flux, at 1 µM; active compounds read high.
Experiment [4] concerns TRPC4 beta (transient receptor potential cation channel C4), mouse. The experiment can be described thus: potentiation of DAMGO EC20 TRPC4 response – cell-based, Fluo-4, HEK293 TRPC4beta/mu-opioid, confirmation (AID 2555;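 active = primary screen hit whose calcium fluorescence ratio, in both repeats, exceeds the weak agonist control mean by 3 SD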). Conditions: DAMGO EC20, Fluo-4 calcium flux, at 10 µM; active compounds read high. On the technique in general: A change in cytosolic calcium serves as a functional read-out for many receptors and channels.

Experiment [5] concerns the target Short transient receptor potential channel 4 (Mus musculus) (UniProt Q9QUQ5). Description: blockers of DAMGO-evoked TRPC4 calcium flux – cell-based, Fluo4, HEK293 TRPC4beta/mu-opioid, confirmation (AID 2636;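 active = calcium signal cut by more than 3 SD below the full-agonist control yet still positive, in both repeats and the earlier primary screen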). To be noted: at 10 µM; active compounds read high.
Experiment [6] shares this target. The experiment can be described thus: blockers of DAMGO-evoked TRPC4 calcium flux – cell-based, second round, Fluo4, HEK293 TRPC4beta/mu-opioid, 1 µM, confirmation (AID 2637;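 active = calcium signal ratio cut to more than 3 SD under the fully stimulated control mean yet still positive, in both repeats and the primary screen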). Conditions: at 1 µM; active compounds read high.
Experiment [7] shares this target. The experiment can be described thus: potentiation of DAMGO-evoked TRPC4 calcium signal – cell-based, HEK293 TRPC4/mu-opioid, Fluo-4 calcium, EC20 DAMGO, dose response (AID 434941;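 active = earlier screen potentiator hit that boosts the TRPC4 ion channel at some dose, with a dose response; inactive = no potentiation, no dose response, or not a prior hit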;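 note: calcium entry triggered by an EC20 dose of DAMGO at the co-expressed mu-opioid receptor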).
Experiment [8] shares this target. The experiment can be described thus: block of DAMGO-driven TRPC4 calcium entry – cell-based, HEK293 TRPC4/mu-opioid, Fluo-4 calcium, dose response (AID 434942;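 active = primary screen inhibitor hit that blocks the TRPC4 channel at some tested dose, yielding a dose curve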).
Experiment [9] concerns the target Short transient receptor potential channel 6 (Mus musculus) (UniProt Q61143). The experiment can be described thus: TRPC6 blockade by TRPC4 inhibitor hits – cell-based, HEK293, membrane potential dye, duplicate, selectivity assay for TRPC4 inhibitor project, confirmation (AID 434948;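 active = active in primary screen and both duplicates, each dropping signal beyond three positive-control SD with fluorescence still positive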). To be noted: HEK293 TRPC6, membrane potential dye fluorescence, at 10 µM, stimulated with maximal-effect acetylcholine; active compounds read high.

The target is the same in experiment [10]. Description: TRPC6 opening by TRPC4 activator hits – cell-based, HEK293, membrane potential dye, duplicate, selectivity assay for TRPC4 activator project, confirmation (AID 434950;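 active = membrane potential signal rise above negative control mean plus 3 SD in both duplicates, also active in the earlier TRPC4 screen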;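 for activation: 0% = buffer only wells and 100% = acetylcholine maximal-effect wells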). Conditions: HEK293 TRPC6, membrane potential fluorescence, at 10 µM; activation: active compounds read high; outcome: activation.
For experiment [11] the target is unchanged. The experiment can be described thus: positive modulators of mouse TRPC6 channel – HEK293 cells, membrane potential dye, duplicate, selectivity assay for TRPC4 potentiator project, confirmation (AID 434952;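 active = compound raising the membrane signal above positive-control mean plus 3 SD in both repeats, and a primary screen hit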). Conditions: HEK293 TRPC6, membrane potential dye fluorescence, at 10 µM, maximal acetylcholine added after compound; active compounds read high.
Experiment [12] addresses Short transient receptor potential channel 4 (Mus musculus) (UniProt Q9QUQ5). The experiment can be described thus: calcium flux activators in TRPC4/5HT1a cells, counter-screen for TRPC4 activator project, cell-based, second counter screen, HEK293 TRPC4/5HT1a, Fluo-4 (AID 434977).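 For activation: plate controls were assay buffer for no effect and maximal serotonin response for full effect.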 To be noted: Fluo-4 calcium flux, at 10 µM; active compounds read high.
Experiment [13] is described as follows: serotonin-gated TRPC4 signal block – cell-based, second counter screen, HEK293 TRPC4/5HT1a, Fluo-4, counter-screen for TRPC4 inhibitor project, confirmation (AID 434978;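 active = primary screen active whose calcium signal fell more than 3 SD beyond the full-serotonin control mean in both duplicate plates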;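 note: serotonin given first at submaximal then at maximal dose after compound preincubation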). To be noted: Fluo-4 calcium flux, at 10 µM, serotonin added to trigger calcium flux; active compounds read high.
For experiment [14], the system named is TRPC4 (mouse), co-expressed with 5HT1a in HEK293. Description: enhancement of serotonin-evoked TRPC4 response – cell-based, second counter screen, HEK293 TRPC4/5HT1a, Fluo-4, counter-screen for TRPC4 potentiator project, confirmation (AID 434979;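 active = signal rise over 3 SD above mean of control wells given weak agonist, in both repeats and first screen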). Conditions: Fluo-4 calcium flux, at 10 µM, serotonin added at its EC20 dose; active compounds read high.
Experiment [15] can be described thus: nonspecific calcium rise without TRPC4 – cell-based, HEK293 mu-opioid receptor line, counter-screen for TRPC4 activator project, confirmation (AID 449723;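 active = hit in primary screen, with calcium signal over 5 SD above buffer well mean in both duplicates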;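 note: counter screen cells carry the mu-opioid receptor alone and lack TRPC4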). Conditions: HEK293 mu-opioid cells, Fluo-4 calcium fluorescence, at 10 µM; active compounds read high.
A short description of experiment [16]: nonspecific potentiation of DAMGO calcium response – cell-based, HEK293 mu-opioid receptor line, counter-screen for TRPC4 allosteric potentiator project, confirmation (AID 449724;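 active = calcium signal rise more than 3 SD above the low-dose agonist control mean, in both duplicate plates and the primary screen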;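 note: HEK293 cells carrying mu-opioid receptor only with no TRPC4 channel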). Conditions: HEK293 mu-opioid receptor cells, Fluo-4 calcium flux, at 10 µM, compound added before EC20 DAMGO stimulus; active compounds read high.
Experiment [17] is described as follows: nonspecific flux increase, KCNQ1-free cells – parental CHO cells, counter-screen for KCNQ1 potentiator project (AID 493006;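 active = duplicate-averaged activation above buffer control mean plus 5 SD of those controls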;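 for activation: fluorescence ratio of max minus min over baseline after K+ and Tl+ depolarization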). Conditions: parental CHO-K1 cells, FluxOR thallium flux, at 10 µM; active compounds read high.
The target in experiment [18] is Potassium voltage-gated channel subfamily KQT member 1 (Homo sapiens) (UniProt P51787). The experiment can be described thus: enhancement of KCNQ1 channel thallium flux – FluxOR thallium flux, CHO cells, duplicates, confirmation (AID 493007;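 active = potentiation averaged over duplicate wells exceeding buffer-only control mean by more than 3 SD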;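 for outcome: cells depolarized by a potassium plus thallium sulfate stimulus after compound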;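 for potentiation: 0% = buffer-only wells and 100% = R-L3 activator control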). To be noted: KCNQ1 cell line, FluxOR thallium flux fluorescence, at 10 µM; active compounds read high, % of reference activator effect, buffer zero.

Experiment [19] deals with Potassium voltage-gated channel subfamily KQT member 2 (Rattus norvegicus) (UniProt O88943). The experiment can be described thus: KCNQ2 thallium flux enhancement – KCNQ2-CHO-K1 cells, selectivity assay for KCNQ1 potentiator project (AID 493009;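 active = mean duplicate potentiation above the buffer control mean plus 5 SD of buffer wells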;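 note: assay conditions were tuned for KCNQ1 rather than KCNQ2 modulators; signal is max minus min fluorescence divided by baseline after thallium stimulus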). Conditions: FluxOR thallium flux fluorescence, at 10 µM; active compounds read high, scaled: buffer 0, activator control 100.
The target in experiment [20] is Potassium voltage-gated channel subfamily KQT member 1 (Homo sapiens) (UniProt P51787). The experiment can be described thus: KCNQ1 activators by electrophysiology – IonWorks patch clamp, KCNQ1-CHO cells, orthogonal assay for KCNQ1 potentiator project, confirmation (AID 493184;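 active = current rise at least 3 SD above the untreated control mean in each of two repeat wells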;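 for current potentiation: percent change of the same well's current before compound addition so 0% = no change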). Conditions: automated patch clamp current, at 10 µM; active compounds read high. In general terms: Patch clamp records ionic current or voltage across a cell membrane.

For part of these data: Potency and affinity values are given separately. Active and inactive are the calls of the source.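 Rule for the calls, unless noted: active = calcium signal rise above buffer-control mean plus 5 SD in both duplicates, and also a hit in the primary screen; inactive = the rest.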

Chain of Potassium voltage-gated channel subfamily KQT member 1 (Homo sapiens) (P51787 whole entry, looked up): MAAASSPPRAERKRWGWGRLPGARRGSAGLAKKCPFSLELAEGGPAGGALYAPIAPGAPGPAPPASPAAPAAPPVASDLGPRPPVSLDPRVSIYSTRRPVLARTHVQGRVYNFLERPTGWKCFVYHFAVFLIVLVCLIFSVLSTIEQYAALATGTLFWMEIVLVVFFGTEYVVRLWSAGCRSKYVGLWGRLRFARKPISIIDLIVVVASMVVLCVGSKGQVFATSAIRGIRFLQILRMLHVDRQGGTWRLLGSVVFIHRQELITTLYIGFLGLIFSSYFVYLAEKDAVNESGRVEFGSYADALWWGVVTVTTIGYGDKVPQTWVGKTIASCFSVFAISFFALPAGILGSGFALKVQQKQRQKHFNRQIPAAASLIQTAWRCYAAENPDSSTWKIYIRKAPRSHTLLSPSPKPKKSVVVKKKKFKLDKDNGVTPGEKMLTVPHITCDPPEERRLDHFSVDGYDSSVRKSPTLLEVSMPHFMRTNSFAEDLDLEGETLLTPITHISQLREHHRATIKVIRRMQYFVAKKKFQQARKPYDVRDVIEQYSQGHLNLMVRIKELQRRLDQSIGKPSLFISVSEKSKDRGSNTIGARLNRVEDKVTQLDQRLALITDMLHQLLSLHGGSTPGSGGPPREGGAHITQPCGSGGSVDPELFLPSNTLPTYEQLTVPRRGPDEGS
Chain of Short transient receptor potential channel 4 (Mus musculus) (Q9QUQ5 whole entry, looked up): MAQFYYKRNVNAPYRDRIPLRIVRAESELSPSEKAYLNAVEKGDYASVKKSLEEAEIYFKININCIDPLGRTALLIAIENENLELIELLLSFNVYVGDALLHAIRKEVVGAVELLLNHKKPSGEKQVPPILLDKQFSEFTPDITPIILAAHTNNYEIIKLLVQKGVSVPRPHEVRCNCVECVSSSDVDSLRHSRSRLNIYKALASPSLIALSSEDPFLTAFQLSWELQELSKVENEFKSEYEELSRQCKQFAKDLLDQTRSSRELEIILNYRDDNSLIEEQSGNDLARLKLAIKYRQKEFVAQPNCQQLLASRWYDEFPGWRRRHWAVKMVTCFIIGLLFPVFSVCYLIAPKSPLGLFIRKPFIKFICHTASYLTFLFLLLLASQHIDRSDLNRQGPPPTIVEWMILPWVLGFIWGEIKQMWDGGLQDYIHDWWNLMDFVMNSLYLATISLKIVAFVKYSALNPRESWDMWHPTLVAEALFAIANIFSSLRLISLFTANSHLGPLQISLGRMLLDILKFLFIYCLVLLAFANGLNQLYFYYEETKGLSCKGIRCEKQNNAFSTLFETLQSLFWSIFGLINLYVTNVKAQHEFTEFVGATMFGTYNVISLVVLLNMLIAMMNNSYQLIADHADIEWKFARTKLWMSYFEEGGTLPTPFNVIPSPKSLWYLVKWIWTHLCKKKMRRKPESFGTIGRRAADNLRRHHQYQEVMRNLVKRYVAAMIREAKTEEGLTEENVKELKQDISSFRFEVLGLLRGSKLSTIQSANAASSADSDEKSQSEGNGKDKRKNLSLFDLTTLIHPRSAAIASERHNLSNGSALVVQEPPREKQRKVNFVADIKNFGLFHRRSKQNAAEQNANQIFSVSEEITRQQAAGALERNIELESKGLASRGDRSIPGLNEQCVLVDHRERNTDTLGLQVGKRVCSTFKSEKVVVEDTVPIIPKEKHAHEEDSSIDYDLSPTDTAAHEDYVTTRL
Chain of Potassium voltage-gated channel subfamily KQT member 2 (Rattus norvegicus) (O88943 whole entry, looked up): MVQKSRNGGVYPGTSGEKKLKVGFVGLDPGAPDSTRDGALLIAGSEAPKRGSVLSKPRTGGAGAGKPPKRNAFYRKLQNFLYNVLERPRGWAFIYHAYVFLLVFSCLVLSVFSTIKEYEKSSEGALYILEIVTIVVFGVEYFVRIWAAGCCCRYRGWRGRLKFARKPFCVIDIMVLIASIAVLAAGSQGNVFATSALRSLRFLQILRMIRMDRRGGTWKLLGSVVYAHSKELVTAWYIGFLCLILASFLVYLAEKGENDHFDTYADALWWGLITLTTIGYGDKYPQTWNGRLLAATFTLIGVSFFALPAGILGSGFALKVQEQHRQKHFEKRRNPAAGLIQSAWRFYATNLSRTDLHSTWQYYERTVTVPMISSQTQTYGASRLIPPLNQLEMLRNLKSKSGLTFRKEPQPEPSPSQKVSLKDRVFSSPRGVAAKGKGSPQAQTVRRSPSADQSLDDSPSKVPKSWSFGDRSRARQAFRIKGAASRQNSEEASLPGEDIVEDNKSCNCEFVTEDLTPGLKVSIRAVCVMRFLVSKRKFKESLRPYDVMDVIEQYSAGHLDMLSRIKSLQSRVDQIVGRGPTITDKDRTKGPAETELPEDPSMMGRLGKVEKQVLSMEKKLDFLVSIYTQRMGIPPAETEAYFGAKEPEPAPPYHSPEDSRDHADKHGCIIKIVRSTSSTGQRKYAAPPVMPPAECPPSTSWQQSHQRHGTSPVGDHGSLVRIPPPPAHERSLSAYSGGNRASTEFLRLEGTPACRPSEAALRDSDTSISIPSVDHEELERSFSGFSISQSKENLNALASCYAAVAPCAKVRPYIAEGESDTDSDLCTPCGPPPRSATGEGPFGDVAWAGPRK
Chain of Short transient receptor potential channel 6 (Mus musculus) (Q61143 whole entry, looked up): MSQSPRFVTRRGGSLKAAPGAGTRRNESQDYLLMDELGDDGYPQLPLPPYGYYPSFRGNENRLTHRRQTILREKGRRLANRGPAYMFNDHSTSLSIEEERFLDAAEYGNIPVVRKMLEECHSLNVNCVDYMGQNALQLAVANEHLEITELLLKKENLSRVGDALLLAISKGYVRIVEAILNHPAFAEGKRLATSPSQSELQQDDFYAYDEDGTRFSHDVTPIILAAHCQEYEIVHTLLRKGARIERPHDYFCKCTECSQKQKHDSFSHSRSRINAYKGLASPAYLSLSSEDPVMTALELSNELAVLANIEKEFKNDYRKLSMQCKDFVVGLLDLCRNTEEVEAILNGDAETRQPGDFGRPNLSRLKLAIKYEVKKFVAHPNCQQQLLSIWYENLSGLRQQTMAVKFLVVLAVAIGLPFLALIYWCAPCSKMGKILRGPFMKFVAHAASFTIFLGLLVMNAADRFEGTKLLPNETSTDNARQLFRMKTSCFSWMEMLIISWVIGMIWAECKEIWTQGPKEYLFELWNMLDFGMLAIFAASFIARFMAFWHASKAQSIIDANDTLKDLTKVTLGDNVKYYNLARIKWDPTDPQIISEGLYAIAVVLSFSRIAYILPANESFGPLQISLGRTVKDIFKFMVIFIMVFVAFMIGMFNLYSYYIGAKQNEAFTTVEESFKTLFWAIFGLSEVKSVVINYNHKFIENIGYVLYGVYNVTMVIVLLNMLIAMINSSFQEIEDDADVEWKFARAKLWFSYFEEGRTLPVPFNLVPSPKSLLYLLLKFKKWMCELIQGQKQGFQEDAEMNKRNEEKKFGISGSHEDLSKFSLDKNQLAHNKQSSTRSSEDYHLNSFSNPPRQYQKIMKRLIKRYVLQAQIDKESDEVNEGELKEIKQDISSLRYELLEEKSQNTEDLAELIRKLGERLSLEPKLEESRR

On to `Cc1ccc(NS(=O)(=O)c2ccc(C(=O)N3CC(C)CC(C)C3)cc2)cc1` (stereo unspecified), for which the activation in [1] was 103% (active); in experiment [10], 65.5% (active); in experiment [12], 43.8% (active); in [15] it was 25.6% (active); in experiment [17], 138% (active). For the same compound, the outcome in [2], in experiment [3], in [4], in experiment [5], in experiment [6] and in experiment [7] was inactive. In addition, the result in experiment [8], in experiment [9], in [11], in experiment [13], in experiment [14] and in experiment [16] was inactive. For the same compound, the outcome in [18], in experiment [19] and in experiment [20] was inactive.

Turning to `Cc1cccc(C(=O)NC(=S)NNC(=O)c2ccccc2Cl)c1`, the activation in experiment [1] was 201% (active); in experiment [10], 34% (active); in experiment [12], 138% (active); in experiment [15] it was 85.8% (active). Also, the result in experiment [2], in [3], in experiment [4], in experiment [5], in experiment [6] and in experiment [7] was inactive. Besides, the result in experiment [8], in experiment [9], in experiment [11], in experiment [13], in [14] and in experiment [16] was inactive. Also, the result in experiment [17] and in experiment [20] was inactive. The potentiation was 50.5% (active) in experiment [18] and 158% (active) in [19].

Take `Cc1ccccc1C(=O)Nc1c(C(=O)N(CCN(C)C)Cc2ccco2)oc2ccccc12`: the activation in [1] is 84% (active); in experiment [10], 33.5% (active). Moreover, the outcome in experiment [2], in experiment [3], in [4], in experiment [5], in experiment [6] and in [7] was inactive. Also, the compound was called inactive in experiment [9], in experiment [11], in [12], in experiment [13], in experiment [14] and in experiment [15]. Besides, the outcome in [16] was inactive.

For the compound `Clc1ccc(COn2c(-c3ccc(Cl)cc3Cl)nc3ncccc32)cc1`, the activation is 74% (active) in experiment [1] and 54% (active) in experiment [10]. Besides, the outcome in experiment [2], in experiment [3], in experiment [4], in experiment [5], in experiment [6] and in experiment [7] was inactive. Also, the outcome in [9], in experiment [11], in experiment [12], in [13], in experiment [14] and in [15] was inactive. For the same compound, the outcome in experiment [16] was inactive.

For `CC(C)(C)C(=O)NC(=S)NNC(=O)c1ccc(-c2ccccc2)cc1`, the activation in [1] is 257% (active); in experiment [2] it was 60% (active); in [10] it was 35.5% (active); in experiment [12] it was 147% (active); in experiment [15], 83.6% (active); in experiment [17] it was 308% (active). The outcome in experiment [3], in [4], in experiment [5], in experiment [6], in experiment [7] and in [8] was inactive. The call in experiment [9], in experiment [11], in [13], in experiment [14], in [16] and in experiment [20] was inactive. Moreover, the potentiation in experiment [18] was 163% (active); in experiment [19], 430% (active).

With `Cc1onc(-c2ccccc2)c1C(=O)NNC(=S)NC(=O)c1ccc(F)cc1`, the activation in [1] is 201% (active); in experiment [10], 27.5% (active); in experiment [12], 110% (active); in experiment [15], 58.7% (active). In addition, the outcome in experiment [2], in experiment [3], in experiment [4], in [5], in experiment [6] and in [7] was inactive. Moreover, the result in experiment [8], in experiment [9], in experiment [11], in [13], in [14] and in [16] was inactive. For the same compound, the outcome in experiment [17], in [18] and in experiment [19] was inactive. Moreover, the current potentiation in [20] was 16.2% (active).

On to `CCN1/C(=C\c2ccc3ccccc3[n+]2CC)Sc2cc(C)ccc21`, for which the activation in experiment [1] is 544% (active); in [2], 147% (active); in [12] it was 600% (active); in experiment [15], 672% (active); in [16], 27400% (active). Also, the outcome in experiment [3], in experiment [5], in [6], in [7], in [8] and in experiment [9] was inactive. Further, the compound was classed as inactive in experiment [10], in [11] and in [13]. Moreover, the potentiation in experiment [4] is 18% (active); in experiment [14], 110% (active).
